High-throughput results from PubChem BioAssay.
HP1b chromo inh = blocks HP1-beta chromodomain binding to methylated histone tails; AID 540317; Potency, µM (highest dose often 114 µM), inactives show top-dose activity change, negative = inhibition, actives largely listed as inhibitors; 0.56% of 390,000 active; AlphaScreen HP1-beta / biotin-H3K9me3 peptide binding; further: nearly all actives have a fitted effect of over 70% in size
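HP1-beta protein (50 nM final) preincubated 30 min at room temperature with biotinylated H3(1-18)K9me3 peptide (50 nM) in PBS pH 7.4, 0.01% Tween-20, then compound added for 30 min. AlphaScreen streptavidin donor/nickel chelate acceptor beads (10 ug/mL final), 30 min dark, luminescence read.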
L3MBTL1 block = blocks human L3MBTL1; 0.66% of 230,000 active; Potency, µM (titrated, usually from 57.1 µM), for the others: top-dose activity, negative = inhibition, hits mostly inhibitors; AlphaScreen L3MBTL1–H3K9me1 peptide binding; AID 485360; further: on the % scale 0 is the no-effect control and ±100 the full control effect; nearly all actives have a fitted effect of over 60% in size
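AlphaScreen assay: L3MBTL1 (50 nM final) was preincubated 30 min at room temperature with biotinylated H3(1-15)K9me1 peptide (75 nM final), then 30 min with library compounds; streptavidin donor and nickel chelate acceptor beads (10 ug/mL final) added, 30 min dark.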
Sfp inh = inhibitors of Bacillus subtilis Sfp phosphopantetheinyl transferase | Q9F4F7 | Biochemical Sfp PPTase activity, qHTS | Potency, µM, without a hit: largest response in the series, negative = inhibition, usual class: inhibitors | 3.5% of 310,000 active | AID 1490;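 further: the enzyme is Sfp with the accession as filed and its product quenches rhodamine fluorescence; 0% = enzyme reaction without inhibitor and -100% = no enzyme wells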
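Buffer: 50 mM Hepes-Na pH 7.6, 10 mM MgCl2, 0.01% Nonidet P-40, 0.01% BSA. Enzyme 15 nM, pre-exposed to compound 15 min; substrates then added and fluorescence change tracked over 30 min.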
JMJD2A Tudor inh = inhibitors of human JMJD2A Tudor domain | O75164 | AlphaScreen JMJD2A-Tudor / H3K4me3 peptide binding | Potency, µM (top dose mostly 114 µM), without a hit: at the top dose activity change, negative = inhibition, actives largely listed as inhibitors | 4.4% of 390,000 active; further: on the % scale 0 is the no-effect control and ±100 the full control effect; nearly all actives have a fitted effect of over 50% in size
BAZ2B block = blocks human BAZ2B. 4.4% of 360,000 active. AlphaScreen BAZ2B-H3K14Ac peptide displacement. Potency, µM (titrated, usually from 114 µM), for the others: at the highest dose activity change, negative = inhibition, hits mostly inhibitors. AID 504333; further: on the % scale 0 is the no-effect control and ±100 the full control effect; nearly all actives have a fitted effect of over 60% in size
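Complex of BAZ2B and biotin-H3K14Ac (50 nM apiece) forms over 30 min at RT, then faces library compounds up to 110 uM for another 30 min; AlphaScreen beads added, 20 min dark incubation, luminescence read.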
G9a inh = inhibitors of human histone lysine methyltransferase G9a. G9a H3K9 monomethylation, AlphaScreen, 2 h. Potency, µM (titrated, usually from 102 µM), without a hit: top-dose activity, negative = inhibition, usual class: inhibitors. 8.8% of 350,000 active; further: on the % scale 0 is the no-effect control and ±100 the full control effect; nearly all actives have a fitted effect of over 75% in size
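Quantitative HTS format: methyltransferase activity on a biotin-tagged H3K9 peptide is measured by AlphaScreen, using a rabbit anti-monomethyl-H3K9 antibody with streptavidin donor and anti-IgG acceptor beads. Final levels are 20 nM enzyme, 500 nM peptide, 20 uM SAM; 2 h RT.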
The depositor's hits bear a star; ? = inconclusive; nt = no result given; [ ] = another dose, or the depositor's remark. A selection: hits, their analogues and other compounds. The true share with any hit is near 12%. The call rests on the fitted dose curve; in most records, active means well fitted curve in the direction sought with a large enough effect; inconclusive means small, poorly fitted or top-dose-only effect, or another doubt; inactive means no such curve, though single readings can be large; an effect the other way counts as inactive or inconclusive. Potency means the concentration at half of the fitted maximal effect.

SMILES	HP1b chromo inh	L3MBTL1 block	Sfp inh	JMJD2A Tudor inh	BAZ2B block	G9a inh
COc1ccccc1Nc1nc(C)c(C(=O)Nc2ccccc2)s1	9%	-1%	3%	-31%	-32%	50µM*
O=C(NCCNC1CCC(c2ccccc2)CC1)c1cccs1 (configuration not stated)	?	2%	5%	2.2µM*	50µM*	28µM*
CC(C)(C)c1ccc(C(=O)NNC(=S)NC(=O)c2cccnc2)cc1	-14%	nt	9%	-26%	4%	10µM*
COC(=O)CCC(=O)c1oc2ccc(Br)cc2c1N	12%	4%	2%	-5%	7%	-8%[59 µM]
COc1ccccc1CNc1ccnc(-c2ccccc2OC)n1	nt	nt	79µM*	nt	nt	-5%[0.501 µM]
C=CCn1c(SCc2ccc(C#N)cc2)nnc1-c1ccccc1	39%	nt	-2%	-7%	-1%	1.4µM*
O=C(CSc1nc(=O)n(CCN2CCOCC2)c2c1CCC2)Nc1cccc(Cl)c1	24%	nt	nt	-5%	-1%	0%[59 µM]
C=C[C@H](N)CCC(=O)O	nt	nt	2%	nt	nt	21%[21.5 µM]
COc1ccc2c(c1)c(=O)oc1cc(OCC(=O)NC3CC3)ccc12	4%	8%[11.4 µM]	9%	-34%	?	?
O=C(NN1C(=O)C2C3C=CC(O3)C2C1=O)c1cccc(Br)c1 (configuration not stated)	46%	0%[11.4 µM]	40µM*	3%	-11%	?
N#Cc1ccc(C(=O)N(Cc2ccco2)Cc2cccs2)cc1	10%[57 µM]	nt	nt	-28%[57.1 µM]	nt	nt
Cc1ccc(NS(=O)(=O)c2cc3c(cc2F)NC(=O)CC3)cc1Cl	nt	nt	nt	-24%	nt	nt
CCn1nc(C(=O)OCC(=O)Nc2ncc(Cl)c(C)c2Cl)c2ccccc2c1=O	-15%	-3%	2%	?	?	50µM*
Brc1ccc(-c2ncc3ccccn23)cc1	36%	nt	?	-15%	?	?
Cc1cc(=O)c2c(o1)C(=O)c1occc1C2=O	-23%	nt	nt	45µM*	nt	nt
Cn1c(NC2=NC3(CCCC3)C3=C(CCCC3=O)N2)nc2ccccc21	nt	nt	nt	6%	nt	nt
Cc1ccccc1-n1c(O)cc(=O)[nH]c1=S	29%	-4%	56µM*	1%	-21%	45µM*
COc1ccccc1-c1sc2cc3c(cc2c1C#Cc1cncn1C)OCO3	-29%	?	nt	20µM*	nt	nt
CCCCN(CCCC)CCNC(=O)CSCc1ccc(C)cc1	-32%	-17%	?	6.3µM*	50µM*	3.5µM*
Cn1c(=O)c2sccc2n2c(CCCC(=O)Nc3ccc(Oc4ccccc4)cc3)nnc12	4%	nt	nt	-28%	?	-4%[59 µM]
CCCS(=O)(=O)N1CCC(C(=O)NCCOC)CC1	23%	nt	nt	-16%	1%	1%[59 µM]
Cc1ccc(C)c(NC(=O)c2ccc3ccccc3n2)c1	22%	nt	-13%	-6%	6%	5%
Cc1cccc(NC(=O)CSCC(=O)Nc2ccccc2N2CCCCC2)c1	10%	4%	nt	8%	-3%	-28%[59 µM]
CCCn1c(-c2ccc(F)cc2)nc2c(NCCCN(C)C)nc(C)nc21	nt	nt	10%	nt	nt	nt
Cc1nc(Cl)cc(CS(=O)(=O)c2ccc(Cl)cc2)n1	11%	12%	-1%	-11%	79µM*	?
CSc1ccccc1NC(=O)c1cnccn1	6%	0%	-27%	-24%	0%	25µM*
COc1cccc(Cn2c(=O)c(-c3cn(C)c4ccccc34)nc3cnc(OC)nc32)c1	nt	nt	5%	nt	nt	-4%[0.501 µM]
